Results as given in the supplement of paper PMC6607015.
Structures can show the parent of a compound that is named as a salt.

Legend:
Conditions in all cases: compound concentration in added solution (µM; 5 µl added to 20 µl cells): 10; 18 h
A431 [1] = assay: LBPA endosome anti-LBPA integrated intensity (sum per cell), Z-score; higher = more LBPA staining
In short: (§1)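 Z-scores normalised in AcuityXpress are given for per-cell integrated LBPA or filipin intensity, measured whole-cell or within LBPA endosomes by MetaXpress segmentation. Cells (HeLa MZ or A431, 3,500 per well in 20 µl) were seeded onto 5 µl of 10 µM compound solution in duplicate 384-well imaging plates and fixed in 4% PFA after 18 h.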

HeLa MZ [2] = assay: as above
In short: as §1

A431 [3] = assay: whole-cell filipin (free cholesterol) integrated intensity, Z-score; higher = more cholesterol staining
In short: as §1

HeLa MZ [4] = assay: as above
In short: as §1

A431 [5] = assay: filipin (cholesterol) integrated intensity within LBPA endosomes, Z-score; higher = more cholesterol in LBPA endosomes
In short: as §1

HeLa MZ [6] = assay: as above
In short: as §1

SMILES	LBPA endosome anti-LBPA integrated intensity (z-score) (A431 [1])	LBPA endosome anti-LBPA integrated intensity (z-score) (HeLa MZ [2])	whole-cell filipin (z-score) (A431 [3])	whole-cell filipin (z-score) (HeLa MZ [4])	filipin (z-score) (A431 [5])	filipin (z-score) (HeLa MZ [6])
Oc1c(Cl)cc(Cl)c(Cl)c1Cc1c(O)c(Cl)cc(Cl)c1Cl [Hexachlorophene]	-0.408	-0.818	-0.203	-0.11	-0.443	-0.32
C=C(CC)C(=O)c1ccc(OCC(=O)O)c(Cl)c1Cl [Ethacrynic acid]	-0.359	-0.213	-0.0585	0.416	-0.423	-0.312
Nc1nc(N)c2nc(-c3ccccc3)c(N)nc2n1 [Triamterene]	0.172	-1.01	-0.647	-1.14	-0.443	-0.487
CCN(CC)CCOC(=O)C(Cc1cccc2ccccc12)CC1CCCO1 (stereo not drawn) [Nafronyl oxalate]	1.69	2.05	1.62	0.888	1.25	1.15
COc1ncnc(NS(=O)(=O)c2ccc(N)cc2)c1OC [Sulfadoxine]	-0.426	-0.662	0.0314	-0.436	-0.379	-0.505
CCN(CC)C(=O)/C(C#N)=C/c1cc(O)c(O)c([N+](=O)[O-])c1 [Entacapone]	-0.554	-0.84	-0.719	0.0172	-0.479	-0.52
Cc1cc(N)c2ccccc2[n+]1CCCCCCCCCC[n+]1c(C)cc(N)c2ccccc21 [Dequalinium dichloride]	-0.351	0.0986	-0.943	1.23	-0.599	-0.485
CC[C@H]1OC(=O)[C@H](C)[C@@H](O[C@H]2C[C@@](C)(OC)[C@@H](O)[C@H](C)O2)[C@H](C)[C@@H](O[C@@H]2O[C@H](C)C[C@H](N(C)C)[C@H]2O)[C@](C)(O)C[C@@H](C)/C(=N\OCOCCOC)[C@H](C)[C@@H](O)[C@]1(C)O [Roxithromycin]	-0.396	0.565	0.114	0.214	-0.261	0.0396
Cc1cc(C(C)(C)C)c(O)c(C)c1CC1=NCCN1 [Oxymetazoline hydrochloride]	-0.605	0.256	-0.84	-0.57	-0.491	-0.228
CCC(=O)O[C@]1(C(=O)SCF)[C@H](C)C[C@H]2[C@@H]3C[C@H](F)C4=CC(=O)C=C[C@]4(C)[C@@]3(F)[C@@H](O)C[C@@]21C [Fluticasone propionate]	-0.0811	0.00943	0.193	-0.0272	-0.0798	-0.437
Cc1ccc(C)c(OCCCC(C)(C)C(=O)O)c1 [Gemfibrozil]	-0.639	-0.782	-0.695	-0.706	-0.635	-0.699
C#C[C@]1(O)CC[C@H]2[C@@H]3CCC4=CC(=O)CC[C@@H]4[C@H]3CC[C@@]21CC [Norgestrel-(-)-D]	-0.501	-0.275	-0.421	-0.79	-0.478	-0.446
CCOC(=O)NNc1nncc2ccccc12 [Todralazine hydrochloride]	-0.642	-1.72	-0.897	-0.795	-0.572	-0.622
